# G9a block: blocks human histone lysine methyltransferase G9a; Q96KQ7; AID 504332; G9a H3K9 monomethylation, AlphaScreen, 2 h; Potency, µM (top dose mostly 102 µM), without a hit: at the top dose activity, negative = inhibition, hits mostly inhibitors; 350,000 compounds, 8.8% hits; note: % is set by controls: 0 for no effect and ±100 for the full control effect; nearly all actives have a fitted effect of over 75% in size
#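 Quantitative HTS format: methyltransferase activity on a biotin-tagged H3K9 peptide is measured by AlphaScreen, using a rabbit anti-monomethyl-H3K9 antibody with streptavidin donor and anti-IgG acceptor beads. Final levels are 20 nM enzyme, 500 nM peptide, 20 uM SAM; 2 h RT.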
# JMJD2A Tudor: JMJD2A Tudor domain (human) inhibition | AlphaScreen JMJD2A-Tudor / H3K4me3 peptide binding | Potency, µM (highest dose often 114 µM), for inactives: top-dose activity change, negative = inhibition, hits mostly inhibitors | 390,000 compounds, 4.4% hits | AID 504339; note: % is set by controls: 0 for no effect and ±100 for the full control effect; nearly all actives have a fitted effect of over 50% in size
# Target sequence (O75164 whole entry, looked up, the tested form may be a part): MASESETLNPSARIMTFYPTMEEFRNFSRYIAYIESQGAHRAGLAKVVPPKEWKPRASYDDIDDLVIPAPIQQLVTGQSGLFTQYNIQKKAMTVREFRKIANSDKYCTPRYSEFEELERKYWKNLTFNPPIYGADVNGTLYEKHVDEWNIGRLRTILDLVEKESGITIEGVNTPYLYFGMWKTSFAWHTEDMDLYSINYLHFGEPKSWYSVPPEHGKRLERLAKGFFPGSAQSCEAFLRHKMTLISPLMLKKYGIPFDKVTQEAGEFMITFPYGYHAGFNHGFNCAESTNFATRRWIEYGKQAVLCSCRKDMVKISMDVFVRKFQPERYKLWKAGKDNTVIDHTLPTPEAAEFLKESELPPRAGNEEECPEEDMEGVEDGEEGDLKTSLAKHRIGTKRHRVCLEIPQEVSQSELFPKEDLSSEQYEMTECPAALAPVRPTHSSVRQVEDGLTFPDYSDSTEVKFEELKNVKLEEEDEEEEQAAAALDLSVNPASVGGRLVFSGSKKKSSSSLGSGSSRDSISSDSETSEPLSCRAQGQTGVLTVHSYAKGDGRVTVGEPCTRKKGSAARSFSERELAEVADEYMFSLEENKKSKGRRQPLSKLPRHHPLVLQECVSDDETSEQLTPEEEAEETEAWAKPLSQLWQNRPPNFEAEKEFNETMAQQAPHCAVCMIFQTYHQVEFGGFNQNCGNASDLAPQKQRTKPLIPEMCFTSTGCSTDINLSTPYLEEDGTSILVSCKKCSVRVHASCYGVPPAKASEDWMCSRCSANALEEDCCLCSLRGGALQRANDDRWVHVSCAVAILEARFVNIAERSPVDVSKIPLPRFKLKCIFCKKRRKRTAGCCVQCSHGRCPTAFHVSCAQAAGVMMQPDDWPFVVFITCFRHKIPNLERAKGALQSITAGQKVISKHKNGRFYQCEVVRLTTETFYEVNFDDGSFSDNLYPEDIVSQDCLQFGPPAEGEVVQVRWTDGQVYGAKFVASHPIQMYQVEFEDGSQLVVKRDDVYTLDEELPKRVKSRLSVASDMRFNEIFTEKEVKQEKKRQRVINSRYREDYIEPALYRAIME
# Sfp inh: inhibitors of Bacillus subtilis Sfp phosphopantetheinyl transferase; AID 1490; 310,000 compounds, 3.5% hits; Biochemical Sfp PPTase activity, qHTS; Potency, µM, for inactives: largest response in the series, negative = inhibition, most hits filed as inhibitors;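 note: the enzyme is Sfp with the accession as filed and its product quenches rhodamine fluorescence; 0% = enzyme reaction without inhibitor and -100% = no enzyme wells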
#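 Fluorescence-quenching assay with 15 nM Sfp, 5 uM rhodamine-CoA and 12.5 uM BHQ-2-labelled ybbR peptide in pH 7.6 Hepes/MgCl2 buffer. Enzyme was pre-incubated with compound for 15 min at room temperature. Rate was taken from the 30-min fluorescence change (525/598 nm).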
# BAZ2B block: inhibitors of human BAZ2B bromodomain | AlphaScreen BAZ2B-H3K14Ac peptide displacement | Potency, µM (top dose mostly 114 µM), inactives show top-dose activity change, negative = inhibition, most hits filed as inhibitors | 360,000 compounds, 4.4% hits | AID 504333; note: % is set by controls: 0 for no effect and ±100 for the full control effect; nearly all actives have a fitted effect of over 60% in size
#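 Compounds, titrated to a top concentration of 110 uM, were incubated 30 min at room temperature with preformed BAZ2B/acetyl-K14 H3 peptide complex (50 nM each). Proximity signal was measured by AlphaScreen after 20 min with beads.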
# HP1b binding inh: inhibitors of HP1-beta chromodomain binding to methylated histone tails | AlphaScreen HP1-beta / biotin-H3K9me3 peptide binding | Potency, µM (titrated, usually from 114 µM), for the others: at the highest dose activity change, negative = inhibition, most hits filed as inhibitors | 390,000 compounds, 0.56% hits; note: nearly all actives have a fitted effect of over 70% in size
#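 Compound inhibition of the preformed complex between 50 nM HP1-beta and 50 nM biotinylated H3K9me3 peptide was read by AlphaScreen. Buffer was PBS pH 7.4 with 0.01% Tween-20. Incubations ran 30 min at room temperature, with 10 ug/mL donor/acceptor beads.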
# L3MBTL1 inh: L3MBTL1 (human) inhibition; 230,000 compounds, 0.66% hits; Potency, µM (series often up to 57.1 µM), for the others: top-dose activity, negative = inhibition, usual class: inhibitors; Q9Y468; AlphaScreen L3MBTL1–H3K9me1 peptide binding; AID 485360; note: % is set by controls: 0 for no effect and ±100 for the full control effect; nearly all actives have a fitted effect of over 60% in size
#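 L3MBTL1 50 nM + b-AHA-H3(1-15)K9me1 75 nM, 30 min RT; compound added, 30 min RT; streptavidin donor/Ni-chelate acceptor beads 10 ug/mL each final, 30 min RT dark; AlphaScreen read.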
# Numbers without * were called inactive; ? = inconclusive; nt = no result shown; ! = not active in a repeat; [ ] = another dose, or the depositor's remark. The list is not random: actives were taken first. Their share in the collection is about 12%. Calls come from the whole dose curve; as a rule, active = well fitted curve in the direction sought with a large enough effect; inconclusive = small, poorly fitted or top-dose-only effect, or another doubt; inactive = no such curve, though single readings can be large; an effect the other way counts as inactive or inconclusive. Potency is the fitted concentration of half-maximal effect.
SMILES,G9a block,JMJD2A Tudor,Sfp inh,BAZ2B block,HP1b binding inh,L3MBTL1 inh
O=C(/C=C/c1ccccc1)N1CCN(Cc2cc(=O)n3nc(-c4ccccc4)sc3n2)CC1,-8%[59 µM],-5%,nt,-2%,28%[57 µM],nt
CCCCCCCC1=Cc2ccc(F)cc2C(C(C(C)=O)C(=O)OC)N1C(=O)OC (stereo unspecified),nt,nt,6%,nt,nt,nt
CCOc1ccc(/C=N/Nc2ccccc2)cc1,25µM*,-30%,-5%,-27%,28%,nt
CCN(CC)C(=O)[C@H]1C[C@H](CC(=O)NCc2ccc(OC)c(OC)c2)C(=O)N2CCc3c([nH]c4cc(-c5ccco5)ccc34)[C@]12C,nt,?,nt,nt,-19%,-27%
CC(C)CO/N=C1/C[C@@H](O)[C@@H](O)[C@@H]2[C@@H]3C(=O)N(Cc4ccccc4)C(=O)[C@H]3CC[C@H]12,nt,nt,8%,nt,nt,nt
CC(=O)C1=C(C)NC(SCC(=O)c2ccc(F)cc2)=C(C#N)C1c1ccco1 (stereo unspecified),?,-24%,?,-5%,35%,-3%
COc1ccc(C2=C(N3CCN(c4cccc(C)c4)C(C)C3)c3ccccc3C2=O)cc1 (stereo unspecified),5µM*,7.1µM*,nt,4.5µM*,?,nt
Cc1cc(C(=O)COC(=O)c2ccc(Cl)c(S(N)(=O)=O)c2)c(C)n1C1CC1,50µM*,?,nt,?,?,?
COC(=O)c1ccc(Cl)cc1NC(=O)N1CC2CCCN2c2ccccc21 (stereo unspecified),8.9µM*,?,nt,?,3%,nt
CCOc1ccc(NC(=O)CSc2nnc3c(n2)[nH]c2ccc(S(=O)(=O)N4CCCCC4)cc23)cc1,nt,-33%,nt,nt,26%,nt
CC(=O)Nc1ccc(NC(=O)c2cnn(-c3ccccc3)c2C2CCN(C(=O)OC(C)(C)C)CC2)cc1,-7%[59 µM],-14%,nt,nt,44%,nt
CCn1c(-c2cccn(Cc3ccc(Cl)cc3Cl)c2=O)n[nH]c1=S,8.9µM*,-32%[11.4 µM],-21%,5%,-9%,nt
CN(CC(=O)Nc1cccc(F)c1)C(=O)Cn1c(=O)cnc2ccccc21,?,-11%,nt,-2%,22%,6%
COC(=O)C(C(C)=O)C(NC(=O)OC(C)(C)C)c1ccccc1 (stereo unspecified),nt,nt,10%,nt,nt,nt
C=CCn1c(SCC(=O)c2ccc(F)cc2)nnc1-c1ccc2c(c1)OCO2,-8%[59 µM],-21%,-4%,-13%,37%,nt
O=C(Cc1ccc(Cl)c(Cl)c1)Nc1ccccc1N1CCOCC1,79µM*,12%,-3%,nt,54%,nt
N#Cc1ccccc1OCC(=O)C1CC1,22%[59 µM],0%,22%,0%,29%,-1%
COc1ccc(C(=O)Cc2cc(OC)c(OC)cc2[N+](=O)[O-])cc1,8%[59 µM],-7%,15%,0%,24%,-5%
CCOc1ccc(S(=O)(=O)NCCC(=O)N2CCN(c3ccc(OC)cc3)CC2)cc1,45µM*,?,10%,?,?,-8%
CCOc1ccc(CCNC(=O)Cn2ccc3cc(S(=O)(=O)N4CCCCC4)ccc32)cc1,?,-10%,nt,-19%,26%,nt
CCCCC(=O)Nc1ccc(C(=O)NNC(=O)c2ccc(C)c(Br)c2)cc1,?,56µM*,9%,-35%,-10%,-2%
CC(C)OC(=O)c1cc(-c2ccc(C=O)o2)ccc1Cl,?,5%,-11%,-33%,14%,-2%
COc1ccc(OC)c(NC(=O)C2CCN(S(=O)(=O)c3ccc4c(c3)OCCO4)CC2)c1,50µM*,-22%,nt,0%,11%,1%
Cc1ccc(O)c(C(=O)/C=C/c2ccc3c(c2)OCCO3)c1,25µM*,28µM*,-27%,28µM*,?,nt
CC(=O)N[C@H](C(=O)O)C(C)(C)SN=O,7%[12.7 µM],nt,nt,nt,nt,nt
SMILES,G9a block,JMJD2A Tudor,Sfp inh,BAZ2B block,HP1b binding inh,L3MBTL1 inh
CCC(CC)c1nnc(NC(=O)c2ccco2)s1,45µM*,-11%,?,-19%,-19%,1%
CC(=O)Nc1cc(O)c2nonc2c1O,nt,25µM*,nt,nt,?,nt
CCCCNC(=O)CS(=O)Cc1nc(-c2cccs2)oc1C (stereo unspecified),50µM*,-9%,12%,-2%,35%,nt
Cc1cc(C)c2nc(NC(=O)C3CC(=O)N(Cc4ccco4)C3)sc2c1 (stereo unspecified),-26%[59 µM],?,0%,40µM*,?,nt
Cc1ccc(C(=O)NCc2ccccc2)cc1NC(=O)c1nsc2ccccc12,2%[59 µM],-7%,nt,-17%,20%[57 µM],nt
Cc1ccc(-n2nc3c(=O)n(CCCC(=O)NC(C)c4ccccc4)nc(C)c3c2C)cc1 (stereo unspecified),4%[59 µM],5%,nt,-2%,57%,nt
CCOC(=O)c1ccccc1-c1csc(NS(=O)(=O)c2ccc(Cl)cc2)n1,-35%[59 µM],-11%,-1%,56µM*,20%,-2%
Cc1cc(S(=O)(=O)Nc2cc3c(cc2Cl)n(C)c(=O)c(=O)n3C)ccc1F,-7%[59 µM],-20%,nt,-13%,0%,nt
O=C(O)c1ccc(NS(=O)(=O)c2cccc(S(=O)(=O)c3ccc(Cl)c(Cl)c3)c2)cc1,12%[59 µM],-16%,4%,3%,5%,nt
CCOc1cccc(/C=N/NC(=O)c2ccc3c(c2)OCCO3)c1O,-6%,?,13%,4%,-15%[57 µM],nt
Cc1ccc(-c2c3c(=O)n(C)c(=O)n(C)c3cn2Cc2cccnc2)cc1,7.9µM*,-20%,-13%,11%,47%,2%
CCn1c(C)cc(/C=C2\NC(=O)N(Cc3ccccc3)C2=O)c1C,13µM*,89µM*,-2%,-32%,7%,nt
COc1ccc(CN2CCc3ccccc3C2)c(OC)c1,-128%[59 µM],2.8µM*,-19%,?,?,3%
CNC(=O)c1sc(-c2cccs2)nc1C,45µM*,0%,12%,nt,28%,5%
Cc1ccc(CN2CCN(C3CCN(C(=O)Nc4ccccc4C(F)(F)F)CC3)C(=O)C2=O)cc1,-2%[59 µM],-7%,nt,-2%,22%,nt
CN=c1scc(C)n1/N=C/c1cc(Br)c(O)c(OC)c1,7.9µM*,?,-14%,40µM*,-19%,-6%
COc1ccc(OCC(=O)NS(=O)(=O)c2ccc(Cl)cc2)cc1,17%[59 µM],-3%,23%,1%,34%,nt
CCOC(=O)c1ccccc1NC(=O)Cn1cc(C(=O)c2cccc(OC)c2)c(=O)c2ccc(C)nc21,-49%[59 µM],-25%,nt,0%,24%,nt
CCOc1ccc(OCC)c(NC(=O)c2cc(-c3cccs3)nc3ccccc23)c1,-35%[59 µM],-17%,nt,2%,28%,nt
Cc1ccccc1C(=O)n1nc(-c2ccco2)nc1NCc1cccs1,?,-19%,nt,-6%,-22%,nt

# Screening results as filed in PubChem.
